The source of these data is PubChem BioAssay (Tox21).

Assay [1] is described as follows: qHTS assay to identify small molecule antagonists of the estrogen related receptor (ERR) signaling pathway from Tox21 library - cell viability counter screen (AID 1224834). Note: nearly all actives have a fitted effect of over 30% in size. Note: potency is the fitted concentration of half-maximal effect. Put shortly: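 In this quantitative HTS format, ERR cells receive compounds in DMSO and are incubated for 17.5 h at 37 C. Live-cell protease activity is then detected with CellTiter-Fluor.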

Assay [2] in a line: qHTS assay to identify small molecule agonists of the constitutive androstane receptor (CAR) signaling pathway - cell viability counter screen (AID 1224836). Note: % is set by controls: 0 for no effect and ±100 for the full control effect; nearly all actives have a fitted effect of over 45% in size. Put shortly:
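Using CellTiter-Fluor, viability of HepG2 cells harbouring hCAR and CYP2B6-2.2kb was measured following 23 h incubation with a 15-concentration compound series plus PK11195 (0.75 uM final).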

Assay [3] is described as follows: qHTS assay to identify small molecule antagonists of the constitutive androstane receptor (CAR) signaling pathway - cell viability counter screen (AID 1224837). Note: % is set by controls: 0 for no effect and ±100 for the full control effect; nearly all actives have a fitted effect of over 45% in size. Put shortly:
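In quantitative HTS format, compounds at 15 concentrations were applied to HepG2 cells double-transfected with hCAR and CYP2B6-2.2kb under 50 nM CITCO stimulation; live-cell protease activity was read after 23 hr via CellTiter-Fluor.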
In general terms: In qHTS, concentration-response curves come from the screen itself.

Assay [4] has as its target Nuclear receptor subfamily 1 group I member 3 (Homo sapiens) (UniProt Q14994). Description: qHTS assay to identify small molecule antagonists of the constitutive androstane receptor (CAR) signaling pathway (AID 1224838). Note: nearly all actives have a fitted effect of over 40% in size. Note: potency is the fitted concentration of half-maximal effect. The gist of the method:
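CITCO-stimulated (50 nM final) HepG2 cells stably transfected with hCAR and CYP2B6-2.2kb luciferase were exposed to compounds at 15 concentrations for 24 h at 37 C/5% CO2. A luciferase reagent was added and luminescence recorded after 30 min.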

Assay [5] has the same target. Description: qHTS assay to identify small molecule agonists of the constitutive androstane receptor (CAR) signaling pathway (AID 1224839).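 For activation: HepG2 cells stably carrying human CAR and a CYP2B6 luciferase reporter; % is set by controls: 0 for no effect and ±100 for the full control effect.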 Note: nearly all actives have a fitted effect of over 15% in size. Note: potency is the fitted concentration of half-maximal effect. The gist of the method: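 Double-stable HepG2 cells (hCAR, CYP2B6-2.2kb) seeded 4 h before compound addition. Exposure 24 h with 0.75 uM PK11195 final. Luciferase detected by ONE-Glo.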
The target in assay [6] is Thyrotropin receptor (Homo sapiens) (UniProt P16473). Description: qHTS assay to identify small molecule agonists of the thyroid stimulating hormone receptor (TSHR) signaling pathway (AID 1224843; calls by dose curve; note: % is set by controls: 0 for no effect and ±100 for the full control effect; nearly all actives have a fitted effect of over 45% in size). The gist of the method:
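Agonist activity read as cAMP rise via d2/cryptate HTRF competition, 1 h room-temperature detection, in HEK293 cells expressing TSHR. Fifteen-point titrations, each run in triplicate, with a 30 min room-temperature incubation beforehand.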

Assay [7] in a line: qHTS assay to identify small molecule agonists of the hypoxia (HIF-1) signaling pathway - cell viability counter screen (AID 1224844; calls by dose curve; note: nearly all actives have a fitted effect of over 50% in size; note: potency is the fitted concentration of half-maximal effect). The gist of the method:
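Same wells as the HIF-1 reporter screen; ME-180 cells carrying HRE-bla, 17 hr treatment at 37C; CellTiter-Glo luminescence read after 30 min at room temperature.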

A short description of assay [8]: qHTS assay to identify small molecule agonists of H2AX - cell viability counter screen (AID 1224847; calls by dose curve; note: nearly all actives have a fitted effect of over 30% in size; note: potency is the fitted concentration of half-maximal effect). Put shortly:
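Quantitative HTS viability measurement: CHO-K1 wild-type cells in serum (10% FBS) medium, short 3 hr drug exposure at 37C with 0.76% DMSO, CellTiter-Glo luminescent detection.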

Assay [9] can be described thus: qHTS RealTime-Glo MT Cell Viability Assay in HEK293 cells - 32 hour (AID 1224868). Note: nearly all actives have a fitted effect of over 50% in size. Note: potency is the fitted concentration of half-maximal effect. The gist of the method:
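HEK293 cells seeded with NanoLuc/prosubstrate reagent, rested 5 h at 37 C, then dosed and kept at 37 C up to 40 h. Nonlytic real-time luminescence from viable cells read at 0, 8, 16, 24, 32 and 40 h.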

The nature of assay [10]: A CellTox Green Cytotoxicity Assay to monitor cytotoxicity in HEK293 cells - 0 hour (AID 1224869). Note: % is set by controls: 0 for no effect and ±100 for the full control effect; nearly all actives have a fitted effect of over 50% in size. The gist of the method: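 Homogeneous no-lysis format: HEK293 cell suspension mixed with CellTox Green reagent, seeded, incubated 5 h at 37 C/5% CO2, then dosed by pintool with compound in DMSO.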
Assay [11] is described as follows: qHTS RealTime-Glo MT Cell Viability Assay in HepG2 cells - 40 hour (AID 1224870). Note: nearly all actives have a fitted effect of over 50% in size. Note: potency is the fitted concentration of half-maximal effect. The gist of the method: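 Real-time viability: cells seeded at 600 per well together with NanoLuc and cell-permeant prosubstrate, compounds added after 5 h incubation. Luminescence tracked at 0, 8, 16, 24, 32 and 40 h of exposure.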
Assay [12] concerns the target Luciferin 4-monooxygenase (Photinus pyralis) (UniProt P08659). The assay is described as follows: qHTS assay to identify small molecule inhibitors of firefly luciferase (AID 1224835). Note: nearly all actives have a fitted effect of over 25% in size. Note: potency is the fitted concentration of half-maximal effect. Put shortly: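 Inhibition of purified Photinus luciferase is measured by luminescence. Substrate levels (D-luciferin, ATP) sit at their KM values. Each compound is tested in a concentration series.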

Assay [13] in a line: qHTS assay to identify small molecule agonists of the estrogen related receptor signaling pathway with the pleiotropic PPARgamma coactivator (PGC) from Tox21 10K library (AID 1224842). Note: % is set by controls: 0 for no effect and ±100 for the full control effect; nearly all actives have a fitted effect of over 15% in size. Put shortly: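 Luminescence from One-Glo (30 min, room temperature) measured after PGC/ERR cells had 18 h at 37 C with pinned compound (23 nL in DMSO). Cells had been seeded at 2,000 per well and pre-incubated 6 h.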

A short description of assay [14]: qHTS assay to identify small molecule agonists of H2AX (AID 1224845; active = well fitted activation curve with a large enough effect in the signal ratio in the repeat runs, not every such curve was filed as active; the % refers to the signal ratio; note: potency is the fitted concentration of half-maximal effect). Put shortly: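 Phospho-H2AX Ser139 measured by HTRF (ex 320 nm; em 665 and 620 nm) after 24 hr antibody incubation. Compounds, 15 concentrations, 0.76% DMSO, were applied to CHO-K1 cells for 3hr at 37C before lysis.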
Assay [15] can be described thus: qHTS assay to identify small molecule agonists of the hypoxia (HIF-1) signaling pathway (AID 1224846; active = well fitted activation curve with a large enough effect in the signal ratio in the repeat runs, not every such curve was filed as active; the % refers to the signal ratio; note: % is set by controls: 0 for no effect and ±100 for the full control effect). Put shortly:
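In ME-180 cells bearing an HRE-bla construct, 17 h treatment with DMSO-dissolved compounds at 37C was followed by CCF4-AM loading to quantify reporter induction.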

Assay [16] in a line: qHTS assay to identify small molecule antagonists of the estrogen related receptor (ERR) signaling pathway from Tox21 library (AID 1224848). Put shortly: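 Luciferase luminescence (ONE-Glo, 30 min room temperature) was the read-out. Cells of the NTP-supplied ERR line, 2,000 per well, were given 6 h at 37 C before compound addition in DMSO and 18 h exposure at 37 C.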
Assay [17] can be described thus: qHTS assay to identify small molecule agonists of the estrogen related receptor (ERR) signaling pathway from Tox21 library (AID 1224849; calls by dose curve; note: % is set by controls: 0 for no effect and ±100 for the full control effect; nearly all actives have a fitted effect of over 15% in size). The settings on record: ERR reporter cell line, ONE-Glo luciferase, 18 h; at 92.4 µM (top of the series) unless noted. The gist of the method:
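Reporter cells (ERR, NTP source) treated with Tox21 10K compounds 18 h, 37 C. Readout: ONE-Glo luminescence, 30 min RT.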

Assay [18] is described as follows: qHTS assay to identify small molecule antagonists of the estrogen related receptor signaling pathway with the pleiotropic PPARgamma coactivator (PGC) from Tox21 10K library - cell viability counter screen (AID 1224840; active = well fitted cell-killing curve with a large enough effect in the repeat runs, not every such curve was filed as active; note: % is set by controls: 0 for no effect and ±100 for the full control effect; nearly all actives have a fitted effect of over 40% in size). Put shortly: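 Viability counter screen, PGC/ERR cells: 17.5 h compound exposure at 37 C, CellTiter-Fluor fluorescence endpoint.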
Assay [19] is described as follows: qHTS RealTime-Glo MT Cell Viability Assay in HepG2 cells - 24 hour (AID 1224867). Put shortly:
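HepG2 cells (600/well) were dispensed with RealTime-Glo reagents, incubated 5 h at 37 °C, then treated with compounds in DMSO for up to 40 h. Nonlytic NanoLuc luminescence reflecting viable cells was read at each stated time point.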

Unmarked numbers belong to inactive results. Records with an inconclusive call do not appear. Active and inactive are the calls of the source. Unless noted, calls come from the whole dose curve; as a rule, active = well fitted curve in the direction sought with a large enough effect in the repeat runs; inconclusive = weak or mixed curves; inactive = no such curve, though single readings can be large; an effect the other way counts as inactive or inconclusive.

Luciferin 4-monooxygenase (Photinus pyralis), sequence (P08659 whole entry, looked up): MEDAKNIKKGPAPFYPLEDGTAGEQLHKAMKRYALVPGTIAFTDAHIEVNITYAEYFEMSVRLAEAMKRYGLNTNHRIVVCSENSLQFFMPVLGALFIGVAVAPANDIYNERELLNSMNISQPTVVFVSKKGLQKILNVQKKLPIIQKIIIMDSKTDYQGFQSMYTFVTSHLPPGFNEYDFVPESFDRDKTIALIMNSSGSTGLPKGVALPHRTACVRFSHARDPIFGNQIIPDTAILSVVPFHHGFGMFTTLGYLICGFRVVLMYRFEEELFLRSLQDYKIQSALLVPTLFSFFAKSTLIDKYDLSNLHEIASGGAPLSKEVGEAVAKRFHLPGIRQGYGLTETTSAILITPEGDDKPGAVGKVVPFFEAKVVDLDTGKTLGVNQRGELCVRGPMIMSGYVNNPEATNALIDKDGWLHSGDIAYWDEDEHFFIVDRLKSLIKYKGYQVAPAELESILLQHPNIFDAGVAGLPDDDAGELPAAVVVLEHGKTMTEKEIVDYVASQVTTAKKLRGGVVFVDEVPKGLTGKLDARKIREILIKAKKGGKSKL
Nuclear receptor subfamily 1 group I member 3 (Homo sapiens), sequence (Q14994 whole entry, looked up): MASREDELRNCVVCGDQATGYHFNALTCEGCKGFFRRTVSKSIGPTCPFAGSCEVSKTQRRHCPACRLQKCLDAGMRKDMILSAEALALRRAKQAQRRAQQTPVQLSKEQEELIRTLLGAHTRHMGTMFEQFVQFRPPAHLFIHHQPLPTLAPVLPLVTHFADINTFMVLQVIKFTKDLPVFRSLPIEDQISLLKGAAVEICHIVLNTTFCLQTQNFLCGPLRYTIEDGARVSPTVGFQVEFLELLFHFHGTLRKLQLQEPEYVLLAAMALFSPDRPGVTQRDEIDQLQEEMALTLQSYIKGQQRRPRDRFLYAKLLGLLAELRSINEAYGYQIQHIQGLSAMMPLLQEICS
Thyrotropin receptor (Homo sapiens), sequence (P16473 whole entry, looked up): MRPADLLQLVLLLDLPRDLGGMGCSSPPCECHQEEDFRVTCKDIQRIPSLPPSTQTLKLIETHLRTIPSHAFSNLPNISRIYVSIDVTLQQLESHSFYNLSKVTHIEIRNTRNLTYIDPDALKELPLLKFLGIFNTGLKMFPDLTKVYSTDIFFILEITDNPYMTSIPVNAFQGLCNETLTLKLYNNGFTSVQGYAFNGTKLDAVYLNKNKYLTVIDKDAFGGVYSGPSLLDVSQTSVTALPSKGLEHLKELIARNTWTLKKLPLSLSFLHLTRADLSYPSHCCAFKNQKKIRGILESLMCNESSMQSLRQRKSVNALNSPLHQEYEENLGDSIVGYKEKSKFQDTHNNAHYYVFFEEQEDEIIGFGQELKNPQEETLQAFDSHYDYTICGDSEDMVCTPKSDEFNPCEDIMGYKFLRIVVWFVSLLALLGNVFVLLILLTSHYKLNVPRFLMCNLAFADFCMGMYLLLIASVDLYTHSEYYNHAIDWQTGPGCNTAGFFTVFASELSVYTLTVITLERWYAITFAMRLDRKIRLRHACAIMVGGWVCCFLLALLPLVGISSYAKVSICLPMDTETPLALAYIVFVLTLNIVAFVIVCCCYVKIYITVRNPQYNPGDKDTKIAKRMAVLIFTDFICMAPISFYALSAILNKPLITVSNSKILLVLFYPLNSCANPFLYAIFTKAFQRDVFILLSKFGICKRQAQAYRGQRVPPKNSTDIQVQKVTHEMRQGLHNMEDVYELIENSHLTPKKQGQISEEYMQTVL

On to `CN(C(=O)C(Cl)Cl)c1ccc(OC(=O)c2ccco2)cc1`, for which the Potency entry in [1], in assay [2], in assay [3], in assay [4], in assay [5] and in [6] was “inactive” each time. Besides, the Potency entry in [7], in assay [8], in assay [9], in assay [10] and in assay [11] was “inactive” each time.
Take `CCCCC1C(=O)N(c2ccccc2)N(c2ccc(O)cc2)C1=O` (centres undefined): the Potency in assay [1] is 18.8 µM (active); in [4] it was 29.8 µM (active); in assay [16], 21.1 µM (active); in [11], 23.9 µM (active). In addition, the Potency result in [12], in assay [2], in assay [5], in assay [13] and in [14] was “inactive” each time. Besides, the result in [15] was inactive. In addition, the activity change, positive = activation in assay [17] was -65.4% [at 42.5 µM].
Take `COC(=O)CC(=O)C(C)(C)C`: the Potency result in assay [1], in assay [12], in assay [2], in [3], in assay [18] and in assay [6] was “inactive” throughout. The Potency entry in assay [14], in [19], in [9], in assay [10] and in assay [11] was “inactive” throughout.
For the molecule `CC1=C(/C=C/C(C)=C\C=C\C(C)=C\C(=O)O)C(C)(C)CCC1`, the Potency is 54.5 µM (active) in assay [1], 39.9 µM (active) in [12] and 24.3 µM (active) in assay [5]. Besides, the Potency result in assay [2], in assay [4], in assay [8], in assay [9], in assay [10] and in assay [11] was “inactive” each time.
Turning to `C=CC(C)(C)CC(=O)OC`, the Potency in assay [1] was 1.22 µM (active); in [4], 15.4 µM (active); in assay [7], 12.3 µM (active); in [9], 1.38 µM (active). For the same molecule, the Potency result in assay [12], in assay [5], in assay [6], in assay [8], in [19] and in assay [10] was “inactive” each time. The Potency result in [11] was “inactive”. Further, the molecule was classed as inactive in [15].
Turning to `Nc1nc(Cl)nc2c1ncn2[C@@H]1O[C@H](CO)[C@@H](O)[C@@H]1F`, the Potency result in [1], in [12], in [2], in [3], in assay [6] and in assay [8] was “inactive” each time. The Potency entry in assay [19], in [10] and in assay [11] was “inactive” each time. The results for the Potency in assay [14] and in assay [9] were 1.56 µM (active) and 4.77 µM (active), respectively. In [15], the result was inactive.
Turning to `O=C(O)c1snc(Cl)c1Cl`, the Potency entry in assay [1], in assay [2], in [3], in [4], in assay [5] and in assay [18] was “inactive” throughout. Further, the Potency entry in assay [6], in assay [19], in [9], in assay [10] and in assay [11] was “inactive” each time. The outcome in [15] was inactive.
Take `CC(N)CN` (centres undefined): the Potency result in [1], in [12], in [2], in [3], in [18] and in assay [6] was “inactive” each time. Besides, the Potency entry in [7], in assay [14], in assay [8], in assay [19], in assay [9] and in assay [10] was “inactive” throughout. The Potency entry in [11] is “inactive”. Also, the molecule was called inactive in assay [15].
Regarding `CC[C@@H]([C@H](C)O)n1ncn(-c2ccc(N3CCN(c4ccc(OC[C@@H]5CO[C@@](Cn6cncn6)(c6ccc(F)cc6F)C5)cc4)CC3)cc2)c1=O`, the Potency in assay [1] was 9.44 µM (active); in [8], 19.6 µM (active); in [9], 3.01 µM (active). Further, the Potency result in assay [12], in assay [4], in assay [5], in assay [14] and in assay [10] was “inactive” each time. Besides, the molecule was called inactive in [15].
`CN1CCN(CCCN2c3ccccc3Sc3ccc(S(=O)(=O)N(C)C)cc32)CC1`: the Potency in assay [1] and in assay [16] was 26.6 µM (active) throughout. Moreover, the Potency result in assay [12], in assay [5], in assay [13] and in assay [10] was “inactive” throughout. Further, in [15], the molecule was called inactive. In addition, in assay [17], the activity change, positive = activation is -33.1% [at 42.5 µM].
